Screening data as filed in PubChem.
A selection: hits, their analogues and other compounds. The true share with any hit is near 0.88%.
pAkt inh: blocks phosphorylation of Akt. 360,000 tested, 0.32% active. Neuro2A IGF-stimulated pAkt S473 HTRF, 20 min; hits give low values. AID 651550. activity change, % for hits at 50 µM; in the data active = activity change below about -80%; inconclusive = mostly about -51% to -80%; also: % is scaled to controls: 0 for no effect and ±100 for the full control effect
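Neuro2A cells (4,500/well, DMEM with 0.5% FBS) were treated with compound at a single 50 µM final concentration, stimulated with 6 nM IGF for 20 min at 37 °C, and lysed. Phospho-Akt Ser473 was read by HTRF as 665/615 ratio ×10^4.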
CtBP-E1A inh: CtBP/E1A binding inhibition | AlphaScreen GST-E1A/His-CtBP binding, 1536-well; hits give low values | activity change, % (no concentration beside the values) | 340,000 tested, 0.49% active | AID 651724; in the data active = activity change below about -65%; inconclusive = mostly about -30% to -63%; also: % is scaled to controls: 0 for no effect and ±100 for the full control effect
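GST-E1A and His-tagged CtBP (125 nM each as 5X stock) were preincubated with pin-transferred compound for 2 h at 37 °C in the dark, then glutathione donor and nickel acceptor beads were added for 1 h before AlphaScreen reading.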
RGS4 inhibitor: blocks human RGS4-accelerated GTP hydrolysis. Potency, µM (top dose mostly 114 µM), for inactives: at the highest dose activity change, negative = inhibition, usual class: inhibitors. 390,000 tested, 0.039% active. Transcreener GDP fluorescence polarization, RGS4-accelerated GTP hydrolysis. P49798; also: potency is read from the fitted curve at half-maximal effect; % is scaled to controls: 0 for no effect and ±100 for the full control effect; nearly all actives have a fitted effect of over 75% in size
Target sequence (P49798 whole entry, looked up): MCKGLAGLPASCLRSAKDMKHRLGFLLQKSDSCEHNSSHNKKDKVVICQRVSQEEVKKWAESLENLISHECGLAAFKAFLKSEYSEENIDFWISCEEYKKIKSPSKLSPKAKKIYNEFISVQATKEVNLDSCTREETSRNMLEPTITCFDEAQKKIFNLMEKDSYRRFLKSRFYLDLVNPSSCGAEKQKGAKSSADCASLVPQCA
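MLSMR compounds (23 nl, pin-transferred) preincubated 10 min at room temperature with a 500nM (2x) first reagent, then RGS4 at 900nM (2x) plus Transcreener GDP mix added; fluorescence polarization (620/688 nm) read before and after 90 min at 30 °C.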
GRP78 ERSR act: inducers of ER stress response in human glioma cells | Potency, µM, inactives show at the highest dose activation, hits mostly activators | U87-MG GRP78 promoter luciferase reporter, 16 h | AID 602332 | 420,000 tested, 0.02% active; also: potency is read from the fitted curve at half-maximal effect; series mostly up to about 76 µM; % of control where 0% means no effect; nearly all actives have a fitted effect of over 35% in size
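ERSR induction read as luciferase luminescence (Bright-Glo, 10 min at room temperature) in stably transfected human U87-MG glioma cells exposed to compounds for 16 h, using GRP78 as sensor.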
Six1-Eya2 blk: inhibitors of human Six1/Eya2 interaction; AID 651725; activity change, % (no concentration beside the values); AlphaScreen GST-Six1/His-Eya2 binding, biochemical; hits give low values; Q15475+O00167; 360,000 tested, 0.56% active; in the data active = activity change below about -65%; inconclusive = mostly about -30% to -63%; also: % is scaled to controls: 0 for no effect and ±100 for the full control effect
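Homogeneous AlphaScreen proximity assay pairing GST-Six1 with His-tagged Eya2 (added as 5X mix: 250 nM and 500 nM) in 50 mM Tris pH 8.0, 300 mM NaCl, 1 mM TCEP. Glutathione donor and nickel acceptor beads; 1 h, 37 °C, dark.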
* marks the source's active call; other numbers are inactive results; i = inactive; u = inconclusive; x = no result shown; [ ] = remark or other dose. Unless noted, calls follow the shape of the dose curve; as a rule, active = well fitted curve in the direction sought with a large enough effect; inconclusive = small, poorly fitted or top-dose-only effect, or another doubt; inactive = no such curve, though single readings can be large; an effect the other way counts as inactive or inconclusive.

SMILES	pAkt inh	CtBP-E1A inh	RGS4 inhibitor	GRP78 ERSR act	Six1-Eya2 blk
Cc1cc2c(c(-c3ccc(Cl)cc3)c1)OC(CNC(=O)Cc1c(C)noc1C)C2 (stereo not given)	x	x	x	-4%	x
O=C(Nc1cccc(C(F)(F)F)c1)c1cc2c(=O)c3ccccc3oc2nc1C(F)(F)F	i	-2	20%	-3%	-1
CC(=O)N1CCN(C(c2ccccc2)c2ccccc2)CC1	i	-8	x	-4%	-9
COc1cccc(/C=N/Nc2cc(N3CCOCC3)ncn2)c1O	i	-94*	-4%	-1%	-91*
COc1ccc(C(=O)Nc2ccccc2C(=O)Nc2ccccc2C(=O)O)cc1	i	-77*	-38%	2%	-66*
COc1ccc(CNC(=O)C2Cc3c(-c4ccccc4Oc4ccccc4)ccnc3O2)cc1OC (stereo not given)	i	-8	x	-3%	-14
CSc1nc2ccccc2n1CC(=O)Nc1cc(C(F)(F)F)ccc1N1CCOCC1	-120%*	4	24%	-6%	6
COc1ccc([C@H]2/C=C\CN(Cc3ccc(N(C)C)cc3)[C@@H](C)C(=O)N2Cc2ccc(F)cc2)cc1	i	-65*	3%	-4%	u
COc1ccc(-c2cc(C(F)(F)F)n3nc(C(=O)O)cc3n2)cc1OC	i	u	-53%	-7%	-70*
Cc1csc(NC(=O)CSc2nnnn2C)n1	-117%*	0	-5%	0%	-3
CCOC(=O)C1CCN(C(=O)Cn2ncc3c4ccccc4n(Cc4ccccc4)c3c2=O)CC1	x	x	-21%	32µM*	x
O=C(NCC1Cc2cccc(-c3cccnc3)c2O1)c1cc(-c2ccccc2)n[nH]1 (stereo not given)	x	x	x	0%	x
COc1ccc(S(=O)(=O)N2CCOC23CCN(S(=O)(=O)c2ccc(F)cc2)CC3)cc1	i	11	-21%	-4%	3
COc1cc(/C=C(\C#N)c2nc3ccc(C)cc3[nH]2)c([N+](=O)[O-])cc1OC	i	-16	-8%	-8%	-10
CCN(CC)c1ccc(NC(=O)Nc2ccccc2C(F)(F)F)cc1	-116%*	0	-54%	2%	0
O=C(Nc1ccc(N2CCOCC2)cc1)Nc1ccc2nc(-c3ccco3)c(-c3ccco3)nc2c1	i	u	-26%	-3%	u
COc1ccc(C(=O)c2sc(Nc3cccc(OC)c3)c(C(=O)Nc3cccc(C)c3C)c2N)cc1	i	u	-27%	13µM*	-13
O=C(N/N=C/c1cc([N+](=O)[O-])ccc1O)C1CC1	i	-26	-14%	-3%	-85*
CCOc1ccc(NC(=O)CSc2nnc3c(n2)[nH]c2ccc(S(=O)(=O)N4CCCCC4)cc23)cc1	x	x	6%	x	x
COc1ccc(NC(=O)CCC(=O)Nc2cc(OC)c(NC(=O)c3cccs3)cc2OC)cc1	i	-79*	4%	-2%	-79*
O=C(/C=C\c1ccco1)Oc1cccc2cccnc12	i	-74*	-26%	4%	-76*
CCCCCCSc1nnc(-c2cnn(-c3ccccc3)c2-n2cccc2)n1C	i	-10	-28%	12%	-15
O=[N+]([O-])c1cc(CN2CCN(c3ccccc3)CC2)c(O)c2ncccc12	i	-95*	-2%	-3%	-91*
NC(=O)c1cc2nc(-c3ccco3)cc(C(F)(F)F)n2n1	x	-80*	-9%	-2%	-72*
O=[N+]([O-])c1ccc(/C=N/N/C(=N/c2ccccn2)c2ccccn2)cc1	i	8	-21%	0%	-2
SMILES	pAkt inh	CtBP-E1A inh	RGS4 inhibitor	GRP78 ERSR act	Six1-Eya2 blk
O=C(O)c1ccc(NC2=C/C(=N/S(=O)(=O)c3ccccc3)c3ccccc3C2=O)cc1	i	u	-5%	-14%	u
CN1CCN(C(=O)Cn2ncc3c4ccccc4n(Cc4ccc(F)cc4)c3c2=O)CC1	x	x	-5%	-2%	x
CC(C)NS(=O)(=O)c1ccc2[nH]c3nc(SCC(=O)Nc4ccc(F)c(F)c4)nnc3c2c1	x	x	-10%	x	x
Cc1cccc(NC(=O)c2ccc(COc3ccc(Cl)cc3Cl)o2)n1	-128%*	4	-6%	-4%	26
COc1cc(O)c(C(CCN2CCN(c3ccccc3)CC2)c2ccc(N(C)C)cc2)c(OC)c1 (stereo not given)	i	-70*	2%	-3%	-78*
CN(C)c1nc(N2CCN(c3ccc(F)cc3)CC2)c(C#N)c(=O)o1	i	16	-27%	-5%	9
COc1ccc(C(=O)NCC2Cc3cc(C)cc(-c4nc5ccccc5s4)c3O2)c(OC)c1OC (stereo not given)	x	x	x	-4%	x
CC(=O)NC(c1ccc(Cl)cc1)c1ccc2cccnc2c1O (stereo not given)	i	x	13%	-6%	u
COc1ccc(C(=O)NC(c2ccccc2Cl)c2cc(Cl)c3cccnc3c2O)cc1 (stereo not given)	x	x	-9%	-2%	x
COc1cc([N+](=O)[O-])cc(/C=N/NC(=O)c2cc(-c3ccccc3)nc3ccccc23)c1O	i	-88*	-10%[56.9 µM]	-4%	u
CCNc1nc(N2CCOCC2)nc(N(c2ccccc2)c2ccccc2)n1	-110%*	0	5%	-3%	-2
COC(=O)c1c(OCc2ccccn2)cc(=O)n2c1CCN(Cc1cccc(C(F)(F)F)c1)CC2	x	x	x	0%	x
O=C(Nc1ccccc1-c1cn2c(CN3CCNCC3)csc2n1)c1cnc2ccccc2n1	x	x	x	-12%	x
CC(C)(C)n1nnnc1CN1CCN(C2CCCC2)CC1	-103%*	3	18%	-4%	6
COC(=O)[C@H](C)NC(=O)NCc1ccc(F)cc1	-82%*	6	-10%	-2%	3
CCn1cc(/C=C/C(=O)NCc2c(C)nn(C)c2C)cn1	-107%*	-12	12%	-2%	-9
O=C(N[C@@H](Cc1ccccc1)C(=O)CCl)OCc1ccccc1	x	-16	3.4µM*	-14%	7
CO[C@H]1/C=C\O[C@@]2(C)Oc3c(C)c(O)c4c(O)c(c(C=NN5CCN(C6CCCC6)CC5)c(O)c4c3C2=O)NC(=O)C(C)=CC=C[C@H](C)[C@H](O)[C@@H](C)[C@@H](O)[C@@H](C)[C@H](OC(C)=O)[C@H]1C	x	x	x	-2%	x
COc1cccc(/C=N/NC(=O)CNC(=O)c2ccncc2)c1O	i	x	14%	-6%	5
Cc1cccc(NC2=C/C(=N/S(=O)(=O)c3cccs3)c3ccccc3C2=O)c1	i	u	-29%	5%	-23
CC(=O)/C(=N/Nc1ccccc1[N+](=O)[O-])N1CCCc2ccccc21	i	-75*	-14%	-2%	-74*
COc1ccccc1Nc1ccc2c(O)cc(S(=O)(=O)O)cc2c1	i	-88*	u	-1%	-79*
C=CCOc1c(Br)cc(CNc2ccc(NC(=O)CCC)cc2)cc1OCC	-100%*	-19	-9%	-7%	u
Nc1cccc[n+]1C(c1ccnc2ccccc12)[n+]1ccccc1N	x	x	x	-3%	x
CCCCNc1c(-c2cc3ccccc3o2)nc2nc(C)cc(C)n12	i	-10	x	x	9
CC(C)c1nc(C(=O)N2CCOc3ccc(CN4CCN(c5ccccn5)CC4)cc3C2)cs1	x	x	x	0%	x
COc1ccc(CCNC(=O)c2ccnc(C(C)(C)C)c2)cc1OC	i	x	38%	-3%	-1
